Source: PubChem (Sanford-Burnham Center for Chemical Genomics)
CYP2C19 inh = blockers of cytochrome P450 2C19 activity – biochemical, luminescence, ADME assay, primary screen; CYP2C19 Supersomes, luciferin-H EGE luminescence, 30 min; inhibition, % at 5 µM; actives 21% (n = 96,000);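 active = CYP2C19 inhibition above a set limit at 5 µM in the primary screen, cut at about 50% in these data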;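 note: plate controls were negative control wells for no effect and 2.5 mM tranylcypromine positive control for full effect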
Mac1 fbg inh = inhibitors of CD11b/CD18 adhesion to fibrinogen, primary screen, K562 cells, luminescence | AID 1497, 2009 | actives 0.54% (n = 93,000) | inhibition, % at 10 µM | Integrin beta-2 (Homo sapiens) + Integrin alpha-M (Homo sapiens), P05107+P11215 | ATPlite luminescence; Mn2+ added to activate the integrin;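 active = primary inhibition of 50% or more at 10 µM, then 40% or more on retest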
CYP2C9 inhib = blockers of cytochrome P450 2C9 activity – biochemical, luminescence, ADME assay, primary screen. P11712. CYP2C9 Supersomes, luciferin-H conversion. inhibition, % at 5 µM. actives 20% (n = 96,000);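 active = blocking of liver enzyme CYP2C9 beyond about 50% at 5 µM, limit read from the data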
Target sequence (P11712 whole entry, looked up): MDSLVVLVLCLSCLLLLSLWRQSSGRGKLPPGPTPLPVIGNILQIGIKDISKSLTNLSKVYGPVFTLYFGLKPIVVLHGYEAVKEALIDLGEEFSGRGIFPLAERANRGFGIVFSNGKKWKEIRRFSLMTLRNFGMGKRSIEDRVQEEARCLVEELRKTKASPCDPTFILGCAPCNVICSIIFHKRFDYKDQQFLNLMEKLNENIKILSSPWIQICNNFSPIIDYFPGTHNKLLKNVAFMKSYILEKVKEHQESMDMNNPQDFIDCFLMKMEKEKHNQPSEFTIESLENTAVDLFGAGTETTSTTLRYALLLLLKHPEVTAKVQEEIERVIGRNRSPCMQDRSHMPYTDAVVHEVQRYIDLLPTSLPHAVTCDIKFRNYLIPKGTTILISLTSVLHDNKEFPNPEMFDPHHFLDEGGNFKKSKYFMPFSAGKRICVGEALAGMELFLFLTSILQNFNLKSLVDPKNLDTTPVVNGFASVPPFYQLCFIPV
CYP2C19 act = human CYP2C19 activators, primary screen, biochemical, luminescence. Cytochrome P450 2C19 (Homo sapiens), P33261. recombinant CYP2C19, luciferin-H EGE luminescence; stronger effect = higher value; 0 = fully inhibited enzyme, 1 = untreated enzyme. activation factor at 5 µM. 96,000 tested, under 10 active;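 active = activation factor of at least 2 at 5 µM in the primary screen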;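 note: 0 = wells with 2.5 mM tranylcypromine and 1 = vehicle-only wells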
CYP2C9 act = human CYP2C9 activators, primary screen, biochemical, luminescence; Cytochrome P450 2C9 (Homo sapiens), P11712; recombinant CYP2C9, luciferin-H conversion; stronger effect = higher value; factor 1 = untreated enzyme, 0 = blocked; activation factor at 5 µM; actives 1.4% (n = 96,000); AID 1024, 2008;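 active = activation factor of 2 or more for CYP2C9 at a 5 µM dose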;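 note: 0 = sulfaphenazole-blocked wells and 1 = vehicle-only wells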
Mac1 fbg enh = enhancers of CD11b/CD18 adhesion to fibrinogen, primary screen, K562 cells, luminescence; Integrin beta-2 (Homo sapiens) + Integrin alpha-M (Homo sapiens), P05107+P11215; ATPlite luminescence; activation, % at 10 µM; actives 0.07% (n = 93,000); AID 1499, 2009;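 active = 10 µM primary screen giving 50% or more activity, confirmed by 40% or more on retest at that dose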
Numbers without * were called inactive; x = not tested or not shown. Sampled rows, rich in hits. Any-hit rate of the full collection: about 28%.

SMILES	CYP2C19 inh	Mac1 fbg inh	CYP2C9 inhib	CYP2C19 act	CYP2C9 act	Mac1 fbg enh
CC(C)(C)c1ccc(OCCn2ccccc2=O)cc1	70*	-4	40	0.3	0.6	4
COc1ccc(-c2nnc(SCC(=O)NCc3cccs3)n2CC(C)C)cc1	51*	2	65*	0.5	0.3	-1
CC(=O)Nc1ccc(S(=O)(=O)NCCSCc2ccc(Cl)cc2Cl)cc1	57*	x	81*	0.4	0.2	x
CC(NC(=O)c1ccc(S(=O)(=O)N(C)C)cc1)c1ccccc1 (centres undefined)	46	-48	54*	0.5	0.5	3
COc1ccc(NC(=O)CN(C)S(=O)(=O)c2cccc3cccnc23)cc1	70*	-14	90*	0.3	0.1	0
Cc1ccccc1N=C(NOCc1ccc(Cl)cc1Cl)c1nonc1N	44	32	70*	0.6	0.3	1
CCOC(=O)CSc1nnc(CNc2ccccc2Cl)n1-c1ccccc1	48	-2	20	0.5	0.8	1
Cc1cccc(CSc2ncnc3c2cnn3Cc2ccccc2)c1	-2	12	49	1	0.5	1
O=C(c1ccco1)N1CCN(Cc2cccc(F)c2)CC1	43	7	-2	0.6	1	-2
Cc1cc(C)c(S(=O)(=O)O)c(C)n1	10	2	7	0.9	0.9	-1
COC(=O)Nc1ccc(S(=O)(=O)Nc2ccccc2F)cc1	50*	-6	24	0.5	0.8	-2
O=C(NCCn1cccc1)c1cccc2ccccc12	24	2	-71	0.8	1.7	1
NS(=O)(=O)c1ccc(CCNC(=O)c2ccccc2F)cc1	17	10	4	0.8	1	0
Cn1c(=O)c2c(nc(CN3CCN(c4ccccc4)CC3)n2Cc2c(F)cccc2Cl)n(C)c1=O	27	3	29	0.7	0.7	0
NC(=O)c1ccc(-n2nnnc2SCc2ccc(F)cc2)cc1	75*	1	20	0.3	0.8	1
O=C(NC1CCCC1)c1noc2c1CCCCC2	42	2	30	0.6	0.7	-1
CC1=C(C(=O)Nc2ccccc2Cl)C(c2ccc(N(C)C)cc2)NC(=O)N1 (centres undefined)	-2	9	-14	1	1.1	7
O=C(NCCN1CCN(c2ccccc2)CC1)c1cccn2c(=O)c3cc(Cl)ccc3nc12	39	10	64*	0.6	0.4	41
COc1ccc(C(OC(=O)c2ccco2)C(=O)NCc2ccco2)cc1 (centres undefined)	13	-7	20	0.9	0.8	-1
COc1cccc(-c2nc(CS(=O)(=O)c3ccccc3)no2)c1	43	11	32	0.6	0.7	-2
c1ccc(COc2ccc(OCCn3cncn3)cc2)cc1	92*	4	96*	0.1	0	2
CC(=O)Nc1c(C(=O)NCc2ccccc2)nnn1Cc1ccccc1	38	22	3	0.6	1	-4
Cc1ccc2ccccc2c1Cn1c(-n2ccnc2)nc2c1c(=O)n(C)c(=O)n2C	58*	-4	47	0.4	0.5	2
COc1ccccc1N(CC(=O)Nc1ccc(F)c(F)c1)S(C)(=O)=O	88*	6	66*	0.1	0.3	2
CCOc1ccc(C(=O)NC(=S)Nc2ccc(NC(=O)c3ccco3)cc2)cc1[N+](=O)[O-]	x	20	x	x	x	17
SMILES	CYP2C19 inh	Mac1 fbg inh	CYP2C9 inhib	CYP2C19 act	CYP2C9 act	Mac1 fbg enh
CCOc1ccc(CCNC(=O)COC(=O)c2cccnc2OCC)cc1OCC	77*	2	87*	0.2	0.1	2
CCN(CC)S(=O)(=O)c1cccc(-c2nnc(SCC(=O)c3cc(C)n(C)c3C)o2)c1	20	8	34	0.8	0.7	-1
CCOC(=O)c1c(C)n(C)c2c(C)cc(O)c(OC(=O)CC)c12	4	-6	5	1	1	0
Cc1c(C(=O)NCCSCc2c(Cl)cccc2Cl)cccc1[N+](=O)[O-]	13	0	-7	0.9	1.1	-5
CCCNS(=O)(=O)c1ccc(CCC(=O)N2CCOCC2)cc1	2	-9	11	1	0.9	7
O=C(Cn1cc2c(n1)CCCC2)Nc1ccccc1Br	90*	0	67*	0.1	0.3	-1
O=C(COC(=O)CCc1nc2ccccc2s1)Nc1ncc(Cl)cc1Cl	x	-1	x	x	x	0
Cc1c(Cl)c(-c2n[nH]c(=S)n2-c2ccccc2)nn1C	x	44	x	x	x	3
Cc1cccc(C)c1NC(=O)C(c1cccs1)N(Cc1ccco1)C(=O)Cn1nnc2ccccc21 (centres undefined)	2	x	4	1	1	x
CN1C(=O)C2(NCCc3c2[nH]c2ccccc32)c2ccccc21 (centres undefined)	81*	x	15	0.2	0.9	-6
O=c1cc(CSc2nnc(COc3ccccc3Cl)o2)nc2sccn12	88*	-18	53*	0.1	0.5	-3
CCCCCn1c(CN2CCN(c3cccc(Cl)c3)CC2)nc2c1c(=O)n(C)c(=O)n2C	22	12	55*	0.8	0.5	-5
COn1c(SCC(=O)N(C)C)nc2ccccc2c1=O	13	-4	-12	0.9	1.1	-2
CCn1c(SCC(=O)Nc2ccccc2C(=O)OC)nnc1-c1ccoc1C	94*	-15	20	0.1	0.8	-6
COc1ccc2c(c1)c(=O)oc1cc3oc(C)c(C)c3cc12	70*	-3	18	0.3	0.8	50
NS(=O)(=O)c1ccc(NC(=O)COC(=O)CCNC(=O)NC23CC4CC(CC(C4)C2)C3)cc1	30	-13	65*	0.7	0.4	-3
CCOc1cc(N2CCOCC2)c(OCC)cc1NC(=O)CN1C(=O)NC2(CCc3ccccc32)C1=O (centres undefined)	21	6	44	0.8	0.6	0
CN(C)c1ccc(C(c2nnnn2CCOC(=O)Nc2ccc(Cl)cc2)N2CCOCC2)cc1 (centres undefined)	93*	-7	87*	0.1	0.1	-1
Cc1cc2nnc(SC3CCCCN(C(=O)c4ccc(F)cc4)C3=O)n2c2ccccc12 (centres undefined)	84*	15	29	0.2	0.7	-2
Cc1ccc(C)c(NC(=O)C2CC3c4ccccc4C2c2ccccc23)c1 (centres undefined)	24	x	32	0.8	0.7	x
COCCNC(=O)C1CCCN(c2ncccn2)C1 (centres undefined)	12	-8	2	0.9	1	0
